Screening results: PubChem BioAssay, several laboratories
The list is not random: actives were taken first. Their share in the collection is about 2.3%.
ADAM10 inh: inhibitors of human ADAM10 | O14672 | recombinant ADAM10, EDANS/DABCYL FRET peptide cleavage, 3 h | inhibition, % at 7 µM | 370,000 compounds, 0.62% hits | AID 720582;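 active = inhibition above a per-campaign cutoff equal to the mean of compounds falling between control-based bounds plus 3 SD, cut at about 20% in these data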
Target sequence (O14672 214-748 limits assumed): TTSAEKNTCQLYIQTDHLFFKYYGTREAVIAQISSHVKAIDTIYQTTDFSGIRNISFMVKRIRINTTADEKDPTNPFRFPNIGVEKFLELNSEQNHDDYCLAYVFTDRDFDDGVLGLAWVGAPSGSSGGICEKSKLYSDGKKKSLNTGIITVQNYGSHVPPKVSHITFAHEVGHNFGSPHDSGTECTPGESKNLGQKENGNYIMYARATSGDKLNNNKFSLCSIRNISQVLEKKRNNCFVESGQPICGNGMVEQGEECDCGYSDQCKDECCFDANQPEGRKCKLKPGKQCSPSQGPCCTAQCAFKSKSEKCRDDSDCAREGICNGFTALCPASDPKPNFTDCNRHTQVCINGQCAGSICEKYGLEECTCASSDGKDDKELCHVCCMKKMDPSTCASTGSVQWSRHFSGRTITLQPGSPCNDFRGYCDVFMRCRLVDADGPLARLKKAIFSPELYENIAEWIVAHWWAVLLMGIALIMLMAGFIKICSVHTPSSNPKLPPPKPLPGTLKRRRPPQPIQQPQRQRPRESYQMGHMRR
ADAM17 inh: inhibitors of human ADAM17; P78536; recombinant ADAM17, EDANS/DABCYL FRET peptide cleavage; inhibition, % at 6.95 µM; 370,000 compounds, 0.83% hits; AID 720648;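 active = inhibition above the mean of compounds lying between control limits plus 3 SD, set per campaign, cut at about 8.5% in these data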
proKLK7 act: activates the human kallikrein-7 zymogen; P49862; purified proKLK7, EDANS-DABCYL substrate fluorescence; 100% is mature enzyme control, 0% vehicle; activation, % at 7 µM; 370,000 compounds, 0.9% hits; AID 652039;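 active = activation above the mean of all tested compounds plus 3 SD, computed per campaign excluding outliers beyond control limits, cut at about 13% in these data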
V-ATPase pHluor: alters yeast V-ATPase proton transport; S. cerevisiae, pHLuorin cytosolic pH fluorescence; response, % at 10 µM; 350,000 compounds, 0.37% hits; in the data active = response mostly above about 7.3%, no sharp cut-off; inactive = mostly below about 5.4%; also: actives read high
VATPase regulator: modulates yeast V-ATPase proton transport. shares compounds with V-ATPase pHluor. 980 compounds, 2% hits. S. cerevisiae pHLuorin cytosolic pH. response, % at 10 µM; in the data active = response above about 24%
proKLK7 act conf: confirmation of human kallikrein-7 zymogen activators; AID 686949; purified proKLK7, EDANS-DABCYL substrate fluorescence; scaled: vehicle 0, mature enzyme 100; 3,200 compounds, 68% hits; shares compounds with proKLK7 act; activation, % at 7 µM;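 active = activation, as change over the incubation, above the mean of all tested compounds plus 3 SD, cut at about 13% in these data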
EDANS-DABCYL int: counter-screen for kallikrein-7 activators: EDANS-DABCYL optical interference. EDANS-DABCYL substrate fluorescence interference, no enzyme, 4 h; solvent 0%, active enzyme control 100%. 3,200 compounds, 80% hits. shares compounds with proKLK7 act. activation, % at 7 µM. AID 686952;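 active = activation above the all-compound mean plus 3 SD, ignoring values outside control-based bounds, cut at about 4.8% in these data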;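 also: value is the 4 h activation minus the activation read at time zero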
K7 EDANS ctr: counter-screen for kallikrein-7 activators: EDANS-DABCYL interference, dose response; shares compounds with proKLK7 act; EDANS-DABCYL peptide fluorescence interference, no enzyme; EC50, µM; 250 compounds, 20% hits;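 active = compounds that raise the fluorescence signal in this interference counterscreen, with EC50 at or below 10 µM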;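 also: intact quenched peptide substrate alone read at 355 nm excitation and 520 nm emission; signal is fluorescence gain from T0 to T4 after four hours at room temperature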
Large screens that a line does not name were inactive (follow-up assays come after a bar, where shown).

O=C(OCc1ccccc1)N1CCC2CC1c1cc(N3Cc4ccccc4-n4nncc4C3)ccc12 (configuration not stated)	none
O=c1[nH]c(=O)n(CCC2=CCCCC2)c(O)c1C=NCCCn1ccnc1	none
Cn1c(=O)c2c(nc(N/N=C/c3c(O)n(C4CCCCC4)c(=S)[nH]c3=O)n2C)n(C)c1=O	none
Fc1ccc2nc(-c3ccc(CN4CCC(n5nnc6ccccc65)CC4)cc3)c(-c3ccccc3)nc2c1	none (no result: V-ATPase pHluor)
COC(=O)C1CC(OC(C)=O)C(=O)[C@H]2C1(C)CC[C@H]1C(=O)OC(c3ccoc3)CC12C (some centres not stated)	none (no result: V-ATPase pHluor)
COc1ccc(S(=O)(=O)NC(CC(=O)N2CCC3(CC2)OCCO3)c2ccco2)cc1 (configuration not stated)	none
CN(C)CCN=Cc1c(O)n(CCC2=CCCCC2)c(=O)[nH]c1=O	proKLK7 act 27.2 | proKLK7 act conf inactive | EDANS-DABCYL int inactive
COc1cc2oc(=O)c(CC(=O)N3C[C@H]4C[C@@H](C3)c3cccc(=O)n3C4)c(C)c2cc1Cl	none
O=[N+]([O-])CCO	none
COc1ccc(C(=O)C2CCCN(CCc3ccccc3)C2)cc1OC (configuration not stated)	none (no result: V-ATPase pHluor)
Nc1c(C(=O)NCc2ccco2)c2nc3ccccc3nc2n1CCN1CCCCC1	proKLK7 act 62.8 | proKLK7 act conf inactive | EDANS-DABCYL int inactive
Cc1c(CCC(=O)N2C[C@H]3C[C@@H](C2)c2cccc(=O)n2C3)c(=O)oc2c(C)c(O)ccc12	proKLK7 act 84.4 (no result: V-ATPase pHluor) | proKLK7 act conf 73.2 | EDANS-DABCYL int 77.6
COC(=O)C12CCc3c(ccc4cc(OC)ccc34)C1=CC(=O)C2 (configuration not stated)	proKLK7 act 92.9 | proKLK7 act conf 65.2 | EDANS-DABCYL int 79.3
CC(NC(=O)OCc1ccccc1)P(=O)(Oc1ccccc1)Oc1ccccc1 (configuration not stated)	none (no result: V-ATPase pHluor)
Cc1c(CC(=O)N2C[C@H]3C[C@@H](C2)c2cccc(=O)n2C3)c(=O)oc2cc(O)c(Cl)cc12	proKLK7 act 72.6 | proKLK7 act conf 59.5 | EDANS-DABCYL int 67.7
O=C(NCCN1CCC2(CC1)C(=O)NCN2c1ccccc1)c1ccc(F)cc1	none (no result: V-ATPase pHluor)
NNCc1ccccc1	none
CCOC(=O)c1c(NS(=O)(=O)c2ccccc2)n(CCCOC)c2nc3ccccc3nc12	proKLK7 act 81.9 | proKLK7 act conf 66.2 | EDANS-DABCYL int 70.0
COc1ccc([C@@H]2C[C@H]3[C@@H](CN2)CON3C)cc1	none (no result: V-ATPase pHluor)
CCOC(=O)c1cc2c(cn1)[nH]c1ccccc12	proKLK7 act 20.3 | VATPase regulator inactive | proKLK7 act conf inactive | EDANS-DABCYL int inactive
CC(NC(=O)OCc1ccccc1)[P+](=O)O (configuration not stated)	none (no result: V-ATPase pHluor)
CCN1CCN(C(=O)COc2ccc3c(c2)C(=O)CC2(CCN(C(C)=O)CC2)O3)CC1	proKLK7 act 35.8 | proKLK7 act conf 81.6 | EDANS-DABCYL int 63.2 | K7 EDANS ctr inactive
O=c1ccc2cc(OC3O[C@H](CO)[C@@H](O)[C@H](O)[C@H]3O)c(O)cc2o1 (some centres not stated)	proKLK7 act 53.0 | proKLK7 act conf 59.1 | EDANS-DABCYL int 74.0
CCOc1ccc(N2C(=O)/C(=C/c3ccc(C)o3)C(=O)NC2=S)cc1	none
CCOC(=O)c1c(N)n(CCCOC(=O)c2ccco2)c2nc3ccccc3nc12	proKLK7 act 39.2 | proKLK7 act conf 63.3 | EDANS-DABCYL int 63.9
CC1(O)CCC2C3CCC4=CC(=O)CCC4(C)C34OC4CC21C (configuration not stated)	none
CC1(O)CCC2C3CCC4=CC(=O)CCC4=C3C=CC21C (configuration not stated)	proKLK7 act 14.2 | proKLK7 act conf 13.4 | EDANS-DABCYL int 23.1
Cc1ccc(C2C(S(C)(=O)=O)=C(O)C(=O)N2c2ccccc2)cc1 (configuration not stated) (tested in a mixture with another compound)	V-ATPase pHluor 7.7 | VATPase regulator inactive
COCCCn1c(N)c(C(=O)OCCOC)c2nc3ccccc3nc21	proKLK7 act 84.1 | proKLK7 act conf 71.3 | EDANS-DABCYL int 78.0
CCCCNC(=O)c1c(N)n(CCCOC)c2nc3ccccc3nc12	none
Cc1ccc([N+](=O)[O-])cc1	V-ATPase pHluor 20.6 | VATPase regulator inactive
COc1ccc(C(c2nnnn2-c2ccc(OC)cc2)N2CCC(n3c(=O)[nH]c4ccccc43)CC2)cc1 (configuration not stated)	none (no result: V-ATPase pHluor)
O=C(Nc1ccc(F)cc1)c1c(O)c2c(n(Cc3ccccc3)c1=O)CCCC2	V-ATPase pHluor 10.0 | VATPase regulator inactive
CN1CCN(c2ccc3c(c2)S(=O)(=O)c2ccccc2C3=O)CC1	proKLK7 act 19.8 | proKLK7 act conf inactive | EDANS-DABCYL int 4.2
C/C(=N\Nc1ccccc1)c1c(O)[nH]c(=O)[nH]c1=O	V-ATPase pHluor 15.9 | VATPase regulator inactive
CC[C@@H](CO)NC(=O)[C@@H]1C=C2c3cccc4[nH]cc(c34)C[C@H]2N(C)C1	proKLK7 act 19.5 | proKLK7 act conf inactive | EDANS-DABCYL int inactive
Cc1ccc2nc(N3CCN(C)CC3)[nH]c2c1	V-ATPase pHluor 12.4 | VATPase regulator inactive
CC1(C)CC(=O)c2cc(OCC(=O)N3CCN(Cc4ccccc4)CC3)ccc2O1	none
COc1ccc(CC(=O)N2C[C@H]3C[C@@H](C2)c2cccc(=O)n2C3)cc1	none
CN1CCN(c2nc(N)cc(=O)[nH]2)CC1	none
COC(=O)C1=C(c2cccc(OCc3ccccc3)c2)C[C@@H]2CC[C@H]1N2C(=O)NCc1ccccc1OC	none
COc1ccc(Cn2c(N)c(C(=O)NCc3ccco3)c3nc4ccccc4nc32)cc1OC	none
CC(=O)O[C@H]1[C@H]2O[C@]23[C@@H]2CC[C@]4(O)C[C@@H](O)CC[C@]4(C)C2CC[C@]3(C)[C@H]1c1ccc(=O)oc1 (some centres not stated)	none (no result: ADAM10 inh, ADAM17 inh, proKLK7 act)
CCOc1ccc(-c2cc(C)[n+](CCN3CCOCC3)c(-c3ccc(OCC)cc3)c2)cc1	proKLK7 act 25.2 | proKLK7 act conf 28.9 | EDANS-DABCYL int 28.4
Cc1c(CC(=O)N2C[C@H]3C[C@@H](C2)c2cccc(=O)n2C3)c(=O)oc2c(C)c(O)ccc12	proKLK7 act 65.2 | proKLK7 act conf 67.9 | EDANS-DABCYL int 71.9
COc1ccc(N2C(=O)/C(=C/c3ccc(C)o3)C(=O)NC2=S)cc1	V-ATPase pHluor 10.5 | VATPase regulator 81.9
Cc1ccccc1CN1CCNCC1	V-ATPase pHluor 10.9 | VATPase regulator inactive
C[C@]1(O)CC[C@H]2[C@@H]3CCC4=CC(=O)CC[C@]4(C)[C@@]3(F)[C@@H](O)C[C@@]21C	V-ATPase pHluor 9.2 | VATPase regulator inactive
CCCCCCn1c(=O)c(C(=O)Nc2ncccc2C)c(O)c2ccccc21	none
COc1cc(OC)c2c(c1)O[C@@H](c1ccc(OC)c(OC)c1)[C@H](O)C2	none
